An excerpt weighted towards active compounds, which were near 0.92% of everything screened.
RXFP1 antag: qHTS Assay for Antagonists of the Relaxin Receptor RXFP1. 350,000 compounds, 0.59% hits. Relaxin receptor 1 (Homo sapiens), Q9HBX9. HEK293-RXFP1, relaxin-stimulated cAMP HTRF, 30 min; stronger effect = lower value. AID 1259400, 2018. activity change, negative = inhibition, % at 57.5 µM;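 active = activity change of -60% or lower, but not beyond a set lower limit; inconclusive = change between -60% and -40%, or beyond the set limit; inactive = change above -40%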; also: % is scaled to controls: 0 for no effect and ±100 for the full control effect
Target sequence (Q9HBX9 whole entry, looked up): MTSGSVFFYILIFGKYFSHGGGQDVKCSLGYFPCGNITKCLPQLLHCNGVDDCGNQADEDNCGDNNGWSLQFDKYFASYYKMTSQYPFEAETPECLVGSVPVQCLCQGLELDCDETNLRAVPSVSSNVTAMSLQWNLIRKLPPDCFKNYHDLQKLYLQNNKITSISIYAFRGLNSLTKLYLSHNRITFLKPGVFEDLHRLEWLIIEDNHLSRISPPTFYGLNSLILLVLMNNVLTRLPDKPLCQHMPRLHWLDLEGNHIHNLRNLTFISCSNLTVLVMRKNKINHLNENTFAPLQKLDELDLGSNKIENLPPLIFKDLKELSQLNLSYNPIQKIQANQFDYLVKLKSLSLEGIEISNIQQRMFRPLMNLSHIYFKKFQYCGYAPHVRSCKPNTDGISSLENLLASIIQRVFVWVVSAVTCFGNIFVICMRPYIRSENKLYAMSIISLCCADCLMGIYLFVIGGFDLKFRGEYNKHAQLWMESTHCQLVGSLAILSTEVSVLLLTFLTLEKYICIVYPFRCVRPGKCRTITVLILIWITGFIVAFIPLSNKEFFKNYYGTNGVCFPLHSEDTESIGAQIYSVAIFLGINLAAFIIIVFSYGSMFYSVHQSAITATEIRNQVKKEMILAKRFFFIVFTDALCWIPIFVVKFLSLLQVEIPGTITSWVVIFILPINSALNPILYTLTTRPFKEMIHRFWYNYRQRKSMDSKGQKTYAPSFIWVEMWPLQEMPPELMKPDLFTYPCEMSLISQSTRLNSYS
PKM2 activator: qHTS Assay for Activators of Human Muscle isoform 2 Pyruvate Kinase; Potency, µM (series often up to 57.5 µM), inactives show at the top dose activation, most hits filed as activators; Pyruvate kinase PKM (Homo sapiens), P14618; 260,000 compounds, 0.34% hits; purified PKM2, Kinase-Glo ATP luminescence, activation; response scale: 0% is enzyme alone, no compound; also: potency is read from the fitted curve at half-maximal effect; % is scaled to controls: 0 for no effect and ±100 for the full control effect; nearly all actives have a fitted effect of over 55% in size
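ATP formation by purified human PK-M2, quantified via coupled luciferase luminescence after 1 h at room temperature with 0.1 mM ADP and 0.5 mM PEP final.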
miR-21 reporter: qHTS Assay for Modulators of miRNAs and/orActivators of miR-21 | AID 2288, 2010 | Potency, µM (doses to about 38.3 µM), for inactives: at the highest dose activity change, positive = activation, actives largely listed as activators | 340,000 tested, under 10 active | HeLa miR-21 FLuc reporter, luciferase, 48 h;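 also: % of control where 0% means no effect; miR-21 action dims this reporter so a rising signal means less miR-21 action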
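HeLa miR-21-FLuc reporter line, endogenous miR-21; 2000 cells/well in DMEM/10% FBS; compound titration up to ~40uM final, 48 h, 37 degree Celsius; luciferase detection reagent, 15 min lysis, CCD luminescence.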
GALK inh: qHTS Assay for Inhibitors of Human Galactokinase (GALK); Purified GALK, Kinase-Glo residual ATP luminescence; P51570; 270,000 compounds, 0.007% hits; Potency, µM (top dose mostly 57.5 µM), for the others: at the top dose activity change, negative = inhibition, usual class: inhibitors; also: potency is read from the fitted curve at half-maximal effect; % is scaled to controls: 0 for no effect and ±100 for the full control effect
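Human GALK (5 nM) with 35 uM ATP and 100 uM galactose in 20 mM HEPES pH 8.0, 5 mM MgCl2, 60 mM NaCl, 1 mM DTT, 0.01% BSA. After 1 h at room temperature, leftover ATP was read by Kinase-Glo Plus luminescence.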
RXFP1 ag: qHTS Assay for Agonists of the Relaxin Receptor RXFP1 | Relaxin receptor 1 (Homo sapiens), Q9HBX9 | HEK293T-RXFP1 cAMP TR-FRET, 30 min; response scale: percent of porcine relaxin response, buffer zero | Potency, µM (titrated, usually from 57.5 µM), inactives show at the top dose activation, most hits filed as activators | 370,000 compounds, 0.3% hits | AID 2676, 2010; also: potency is read from the fitted curve at half-maximal effect; % is scaled to controls: 0 for no effect and ±100 for the full control effect; nearly all actives have a fitted effect of over 60% in size
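HEK293T cells stably expressing RXFP1 were pretreated with the PDE4 inhibitor Ro 20174, exposed to compounds for 30 min at 37C, lysed, and cAMP was read by TR-FRET. Data normalized to buffer (basal) and 29 nM porcine relaxin (100%).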
KinaseGlo FLuc: Counterscreen for Luciferase (Kinase-Glo TM) Inhibition; Luciferin 4-monooxygenase (Photuris pensylvanica), Q27757; Kinase-Glo luciferase, ATP luminescence, 8 min; Potency, µM (series often up to 38.3 µM), for the others: at the highest dose activity change, negative = inhibition, most hits filed as inhibitors; 200,000 compounds, 0.28% hits; also: potency is read from the fitted curve at half-maximal effect; % is scaled to controls: 0 for no effect and ±100 for the full control effect; nearly all actives have a fitted effect of over 60% in size
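Substrate mix (final 50 mM imidazole pH 7.2, 50 mM KCl, 7 mM MgCl2, 10 uM ATP, 0.01% Tween 20, 0.05% BSA) plus pin-tool compound, then Kinase-Glo detection mix; 8 min ambient, luminescence read.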
The depositor's hits bear a star; [ ] = another dose, or the depositor's remark. Unless noted, calls follow the shape of the dose curve; as a rule, active = well fitted curve in the direction sought with a large enough effect; inconclusive = small, poorly fitted or top-dose-only effect, or another doubt; inactive = no such curve, though single readings can be large; an effect the other way counts as inactive or inconclusive.

Screening COc1ccc(CC(=O)n2[nH]c(=O)ccc2=O)cc1OC returned RXFP1 antag -1, PKM2 activator 8.9µM*, miR-21 reporter -3%, GALK inh -1% and RXFP1 ag 4%.
For CCOc1cc(/C=N\Nc2nc(-c3ccc(C)cc3)c(NC(C)=O)s2)ccc1O the results were RXFP1 antag -16, PKM2 activator inconclusive, miR-21 reporter 5%, GALK inh 0% and RXFP1 ag 2%.
For Cc1ccc(C(=O)NCCn2c(N)c(C#N)c3nc4ccccc4nc32)cc1 the results were PKM2 activator inconclusive, miR-21 reporter -7%, RXFP1 ag 26% and KinaseGlo FLuc 4%.
C(=C\c1ccco1)/c1nc2ccccc2[nH]1 was read as RXFP1 antag -18, PKM2 activator -23%, miR-21 reporter -10%, GALK inh 10%, RXFP1 ag 0% and KinaseGlo FLuc 13µM*.
For COC(=O)c1c(NC(=O)Cc2ccccc2)sc(C)c1C the results were RXFP1 antag -13, PKM2 activator -7%, miR-21 reporter -8%, GALK inh -3%, RXFP1 ag 1% and KinaseGlo FLuc -1%.
For N/C(=N\OC(=O)c1ccc2c(c1)OCO2)c1cccc([N+](=O)[O-])c1 the results were RXFP1 antag -15, PKM2 activator -5%, miR-21 reporter -52%, GALK inh 1%, RXFP1 ag 2% and KinaseGlo FLuc -23%.
Screening CCCOc1ccc(C2C(C(=O)c3ccco3)=C(O)C(=O)N2CCN2CCOCC2)cc1OC (stereo not drawn) returned PKM2 activator -3%, miR-21 reporter -3%, GALK inh -3%, RXFP1 ag 4% and KinaseGlo FLuc -7%.
For NCCSC[C@H](N)C(=O)O the results were KinaseGlo FLuc -7%[7.66 µM].
O=C1C(Br)=Cc2cccc3cccc1c23 was read as RXFP1 antag -69*, PKM2 activator 2%, miR-21 reporter -7%, GALK inh -1% and RXFP1 ag -5%.
Screening Cc1cc(Br)c2nc3c(c(C(=O)O)c2c1)CCCCC3 returned RXFP1 antag 52, PKM2 activator -1%, miR-21 reporter 0%, GALK inh 1% and RXFP1 ag 2.2µM*.
Screening Cc1ccc2nc(-c3ccccn3)[nH]c2c1 returned RXFP1 antag 8, PKM2 activator -65%, miR-21 reporter 15%, GALK inh 11% and RXFP1 ag 0%.
Cc1ncn(-c2ccccc2O)c1C was read as KinaseGlo FLuc -2%[7.66 µM].
Screening O=C(O)C(Cc1ccc(O)cc1)N1C(=O)c2c(Cl)c(Cl)c(Cl)c(Cl)c2C1=O (stereo not drawn) returned RXFP1 antag -62*.
`Cc1ccc(O)c(N=Cc2cc(Cc3ccccc3)cc([N+](=O)[O-])c2O)c1` gave RXFP1 antag inconclusive, PKM2 activator -6%, miR-21 reporter 5%, GALK inh 0%, RXFP1 ag -1% and KinaseGlo FLuc -1%.
Screening COc1ccc(NC(=O)c2cnc[nH]2)cc1 returned miR-21 reporter 6% and RXFP1 ag 0%.
For c1ccc(CSc2ncnc3c2cnn3Cc2ccccc2)cc1 the results were RXFP1 antag -5, PKM2 activator 5µM*, miR-21 reporter -9%, GALK inh 1%, RXFP1 ag 3% and KinaseGlo FLuc -3%.
O=C(C(=Cc1ccccc1)CN1CCCCC1)c1ccccc1 was read as RXFP1 antag -72*.

Screening results as filed in PubChem.
